The record followed here is PubChem BioAssay.

Molecules are shown by their SMILES. The source made the active and inactive calls.

The assay is described as follows: small-molecule microarray binders of probe aXIP, primary screen, biochemical, NeuroSMM set, 635/667 nm fluorescence (AID 1119).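 Note: probe is the protein aXip251-270 applied at 1 µg/mL to compound-printed slides; binding of probe to printed compounds measured as 667 nm fluorescence plus signal to noise.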 The conditions noted are these: higher = more signal, called active from +8 up or from −8 down.
In the case of `COCC(=C=CC[C@@H](O)c1ccccc1OCCO)C[C@@H](O)c1cc(Cl)cc(Cl)c1O`, the composite Z-score was 0.103 (inactive).
In the case of `COc1ccc(C(=O)Nc2ccc(CN3C(=O)[C@@]4(O[C@@H](CCO)[C@H]([Si](C)(C)c5ccc(OC)cc5)[C@H]4C)c4ccccc43)cc2)cc1`, the composite Z-score is 0.673 (inactive).
To `O=C1O[C@H](c2ccccc2)[C@H](c2ccccc2)N2[C@H]1[C@@H](C(=O)O)[C@]1(C(=O)Nc3ccc(C#CCCO)cc31)[C@H]2c1ccc(O)cc1` belongs 0.0575 (inactive); to `C=CC[C@@]1(C(N)=O)N=C(c2ccc(OCCCO)cc2)O[C@@H]1c1ccccc1CN=[N+]=[N-]`, -0.631 (inactive).
With `COCCOC(=O)N1C(=O)[C@@]2(c3cc(C#CC4=CCCCC4)ccc31)[C@H](C(=O)N1CCc3cc(OC)c(OC)cc3C1)[C@H]1C(=O)O[C@H](c3ccccc3)[C@H](c3ccccc3)N1[C@@H]2c1ccc(OCCO)cc1`, the composite Z-score was 0.238 (inactive).
To `COc1ccc(C(O)C2C=CC3C(=O)N(c4ccccc4)C(=O)C3N2Nc2ccccc2F)cc1OCc1ccccc1` (configuration not stated) belongs 1.22 (inactive).
To `C=C(COC)/C(=C/C[C@@H](OC(C)=O)c1ccc(CO)o1)c1cnc2ccccc2c1` belongs 0.319 (inactive).
To `O=C1C[C@]2(c3ccc([N+](=O)[O-])cc3)C(=O)N(CCN3CCOCC3)c3cc(CO)ccc3[C@H]2N1C1CCCCC1` belongs -0.598 (inactive).
Regarding `COC(=O)C=C(CC(O)c1cccc(Cl)c1)OC` (configuration not stated), the composite Z-score was 1.22 (inactive).
In the case of `COc1cc2c(cc1OC)CN(C(=O)[C@@H]1[C@H]3C(=O)O[C@H](c4ccccc4)[C@H](c4ccccc4)N3[C@H](c3ccc(O)cc3)[C@@]13C(=O)Nc1ccc(C#CC4(O)CCCCCC4)cc13)CC2`, the composite Z-score was 0.841 (inactive).
Next, `[N-]=[N+]=NCc1ccccc1C[C@@]1(C(=O)NCC(O)CO)N=C(c2ccc(OCCCO)cc2)O[C@@H]1c1ccccc1N=[N+]=[N-]` (some centres not stated): 1.26 (inactive); `CCOC(=O)C[C@H]1[C@H](OC(=O)Cc2ccc3c(c2)OCO3)[C@@H](NC(=O)c2ccc(-c3ccccc3)cc2)c2cc(OCCCO)ccc2N1C(=O)c1ccc2ccccc2n1`: -0.549 (inactive).
To `O=C(NCc1ccccc1)[C@@]1(Cc2ccccc2)N=C(c2ccc(OCCCO)cc2)O[C@H]1c1ccccc1` belongs 0.1 (inactive).
To `O=C1NC(=O)C2C1C=CC(C(O)c1ccccc1)N2Nc1ccc(Cl)cc1Cl` (configuration not stated) belongs -0.199 (inactive); to `CN(C)CCCNC(=O)[C@@]1(c2ccc([N+](=O)[O-])cc2)CC(=O)N(C2CCCCC2)[C@@H]1c1ccc(CO)cc1`, -0.14 (inactive); to `COC(=O)[C@@]1(Cc2ccccc2)[C@H]2c3cc(C(=O)N4CCCC4)n(Cc4cccc5ccccc45)c3C[C@H]2CN1C(=O)c1ccccc1`, 0.304 (inactive).
As to `CC(C)(C)OC(=O)CC[C@@]1(C(N)=O)N=C(c2ccc(OCCCO)cc2)O[C@@H]1c1ccccc1`, the composite Z-score is -0.327 (inactive).
To `COc1cc2c(cc1O)C=[N+](Cc1cccc(OC(F)(F)F)c1)CC2` belongs 0.0714 (inactive).
To `C=C(C)C1C(=C)CN([C@H](CO)c2ccccc2)C1=O` (some centres not stated) belongs 1.66 (inactive); to `COCCCNC(=O)C1N=C(c2ccc(OCCCO)cc2)N(c2ccccc2)O1` (configuration not stated), -0.442 (inactive).
Consider `C=CC[C@@]1(C(=O)NCc2ccccc2)N=C(c2ccc(OCCCO)cc2)O[C@@H]1c1ccccc1N=[N+]=[N-]`, for which the composite Z-score was -0.108 (inactive).
In the case of `CCOc1cc(C(O)C2C=CC3C(=O)N(c4ccccc4)C(=O)C3N2Nc2ccccc2)ccc1O` (configuration not stated), the composite Z-score is -0.224 (inactive).
Next, `O=C1O[C@H](c2ccccc2)[C@H](c2ccccc2)N2[C@H]1[C@@H](C(=O)NC[C@H](O)c1ccccc1)[C@]1(C(=O)Nc3ccccc31)[C@H]2c1ccc(OCCO)cc1`: -0.249 (inactive); `COc1ccc(C(O)C2C=CC3C(=O)N(C)C(=O)C3N2N2CCCCC2)c2ccccc12` (configuration not stated): 0.476 (inactive).
Turning to `CN1C(=O)[C@]2(Cc3ccccc3)N=C(c3ccc(OCCCO)cc3)O[C@@H]2c2ccccc21`, the composite Z-score was 0.307 (inactive).
As for `C=CCOC(=O)[C@H]1[C@@H]2C(=O)O[C@@H](c3ccccc3)[C@@H](c3ccccc3)N2[C@@H](c2ccc(OCCOC(=O)[C@@H]3C[C@@H]4C(=O)N[C@@H](CCCCN(C)C)C(=O)N4[C@@H]3c3ccc(O)cc3)cc2)[C@]12C(=O)Nc1ccc(I)cc12`, the composite Z-score is 0.711 (inactive).
In the case of `CC(C)(C)OC(=O)CC[C@@]1(C(=O)NCC(O)CO)N=C(c2ccc(OCCCO)cc2)O[C@@H]1c1ccccc1N=[N+]=[N-]` (some centres not stated), the composite Z-score is 0.559 (inactive).
